# Values joined by “and” are separate entries in the source; they are usually repeats but may differ in a detail not shown here. Equal entries are not always repeated. Inconclusive results are not listed. Where a call stands in place of a potency, no number is given. Active and inactive are the calls of the source. Unless noted, calls come from the whole dose curve; as a rule, active = well fitted curve in the direction sought with a large enough effect; inconclusive = small, poorly fitted or top-dose-only effect, or another doubt; inactive = no such curve, though single readings can be large; an effect the other way counts as inactive or inconclusive.
# What was measured:
# [1] = qHTS for Activators of Parkin Expression: LOPAC Validation Assay (FLuc Reporter) (AID 720573; note: potency is the fitted concentration of half-maximal effect)
# Summary of the method: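 FLuc signal from Parkin-promoter coincidence reporter neuronal cells, normalized to DMSO and positive control (100%). Cells (1,500/well) pre-incubated 24 h, then exposed to LOPAC compounds in 7-point dose response for 24 h at 37 C, 5% CO2.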
# [2] = biological target: T1, Hexokinase-4 (Homo sapiens) + Glucokinase regulatory protein (Homo sapiens) (UniProt P35557+Q14397); experiment: qHTS assay for inhibitors of recombinant human GCK-GKRP interaction: Diaphorase-coupled assay (AID 743205)
# Summary of the method: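 A kinetic fluorescence read (Ex 525/Em 590 nm, every minute for 30 minutes) tracked resorufin from a G6PDH-diaphorase coupled GCK reaction. It contained 10 nM GST-GCK, 10 nM FLAG-GKRP, 5 mM glucose, 0.4 mM ATP in Hepes pH 7.6. Normalized to with/without-enzyme DMSO controls.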
# [3] = biological target: T1, Hexokinase-4 (Homo sapiens) + Glucokinase regulatory protein (Homo sapiens); experiment: qHTS assay for inhibitors of recombinant human GCK-GKRP interaction: ADP-Glo assay (AID 743206); note: potency is the fitted concentration of half-maximal effect
# Summary of the method: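 Pin-transferred compounds meet a 15 nM GST-GCK/15 nM FLAG-GKRP/2 uM S6P mix (dispense concentrations). ATP is then added to 0.4 mM final with 5 mM glucose, and the reaction runs 60 min at room temperature. ADP is quantified luminescently.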
# [4] = qHTS Assay for Identifying Gametocytocidal Compounds (AID 743244); note: potency is the fitted concentration of half-maximal effect;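 for max response: actives lower the fluorescent signal which means gametocytes are killed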; details: P. falciparum 3D7 stage III-V gametocytes, alamarBlue, 72 h; max response: stronger effect = lower value
# Summary of the method: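 3D7 gametocytes, stages III–V, 20,000/well; cpd 72 h, 37 °C/5% CO2; + alamarBlue 24 h; fluor. Ex 525/Em 598.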
# [5] = qHTS assay for small molecule agonists of the antioxidant response element (ARE) signaling pathway measured by Nrf2-dependant transcriptional activity - cell viability counter screen (AID 720653; active = well fitted curve in the direction sought with a large enough effect in the repeat runs; an effect the other way counts as inactive or inconclusive); details: ARE-bla HepG2 viability, CellTiter-Glo ATP luminescence, 16 h; max response: stronger effect = lower value
# Summary of the method: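 Cytotoxicity counter screen: intracellular ATP quantified by CellTiter-Glo luminescence in the same ARE-bla HepG2 plates, after 16 h compound exposure and a 2 h beta-lactamase substrate step.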
# [6] = qHTS assay for cell viability of the p53RE-bla HCT-116 cell line (AID 743292); note: nearly all actives have a fitted effect of over 55% in size; note: potency is the fitted concentration of half-maximal effect
# Summary of the method: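 ATP-based luminescence, 16 h compound exposure at 37 C, p53RE-bla HCT-116 cells at 4,000/well.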
# [7] = biological target: T1, Hexokinase-4 (Homo sapiens) + Glucokinase regulatory protein (Homo sapiens); experiment: qHTS assay for inhibitors of recombinant human GCK-GKRP interaction: HTRF assay (AID 743207)
# Summary of the method: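 After 60 min equilibration at room temperature with anti-FLAG XL665 and anti-GST antibodies, FRET ratio (665/615 nm, excitation 320 nm) was read. Proteins: GST-GCK and FLAG-GKRP, each 5 nM, plus 2 uM S6P, pH 7.1 buffer; GCK-free wells define minimum signal.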
# [8] = qHTS profiling for inhibitors of Plasmodium falciparum (3D7) proliferation (AID 743322; call rule not given here;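 note: infected erythrocytes exposed to compound for 72 h before lysis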); details: P. falciparum 3D7 proliferation; at 28.7 µM (top of the series) unless noted
# Summary of the method: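 Parasite DNA was quantified by SYBR Green I fluorescence (ex 485, em 535 nm) after overnight lysis in saponin/Triton buffer at room temperature. Cultures at 0.3% parasitemia and 2.5% hematocrit were first exposed to compound for 72 h at 37 C; signals were normalised to artemisinin (0.29 uM) and vehicle wells.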
# [9] = qHTS profiling for inhibitors of Plasmodium falciparum (DD2) proliferation (AID 743323; call rule not given here); details: lower = more inhibition; at 28.7 µM (top of the series) unless noted
# Summary of the method: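 Parasite proliferation measured via DNA-dye fluorescence, as uninfected erythrocytes lack DNA. Cultures at 0.3% parasitemia and 2.5% hematocrit incubated 72 h with compound; signal scaled between vehicle and 0.29 uM artemisinin wells.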
# [10] = qHTS profiling for inhibitors of Plasmodium falciparum (HB3) proliferation (AID 743324); details: Plasmodium falciparum HB3 blood-stage proliferation; at 28.7 µM (top of the series) unless noted
# Summary of the method: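 SYBR Green fluorescence (485 ex/535 em) of lysed cultures, incubated overnight at room temperature in the dark, quantifies parasite DNA. Infected erythrocytes at 0.3% parasitemia and 2.5% hematocrit were exposed 72 h; values normalized to DMSO and 0.29 uM artemisinin controls.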
# T1 sequence (P35557 whole entry, looked up): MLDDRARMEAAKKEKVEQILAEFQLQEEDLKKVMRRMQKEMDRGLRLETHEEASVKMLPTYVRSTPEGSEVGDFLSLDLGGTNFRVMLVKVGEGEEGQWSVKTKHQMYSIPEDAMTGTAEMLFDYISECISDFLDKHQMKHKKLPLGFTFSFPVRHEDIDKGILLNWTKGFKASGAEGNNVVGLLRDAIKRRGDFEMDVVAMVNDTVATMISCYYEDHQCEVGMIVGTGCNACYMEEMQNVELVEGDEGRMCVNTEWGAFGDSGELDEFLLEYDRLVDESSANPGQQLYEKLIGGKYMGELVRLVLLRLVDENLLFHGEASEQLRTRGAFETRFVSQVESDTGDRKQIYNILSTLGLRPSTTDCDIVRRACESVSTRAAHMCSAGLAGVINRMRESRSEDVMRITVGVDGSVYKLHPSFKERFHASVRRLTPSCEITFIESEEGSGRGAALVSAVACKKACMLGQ
# T1 sequence (Q14397 whole entry, looked up): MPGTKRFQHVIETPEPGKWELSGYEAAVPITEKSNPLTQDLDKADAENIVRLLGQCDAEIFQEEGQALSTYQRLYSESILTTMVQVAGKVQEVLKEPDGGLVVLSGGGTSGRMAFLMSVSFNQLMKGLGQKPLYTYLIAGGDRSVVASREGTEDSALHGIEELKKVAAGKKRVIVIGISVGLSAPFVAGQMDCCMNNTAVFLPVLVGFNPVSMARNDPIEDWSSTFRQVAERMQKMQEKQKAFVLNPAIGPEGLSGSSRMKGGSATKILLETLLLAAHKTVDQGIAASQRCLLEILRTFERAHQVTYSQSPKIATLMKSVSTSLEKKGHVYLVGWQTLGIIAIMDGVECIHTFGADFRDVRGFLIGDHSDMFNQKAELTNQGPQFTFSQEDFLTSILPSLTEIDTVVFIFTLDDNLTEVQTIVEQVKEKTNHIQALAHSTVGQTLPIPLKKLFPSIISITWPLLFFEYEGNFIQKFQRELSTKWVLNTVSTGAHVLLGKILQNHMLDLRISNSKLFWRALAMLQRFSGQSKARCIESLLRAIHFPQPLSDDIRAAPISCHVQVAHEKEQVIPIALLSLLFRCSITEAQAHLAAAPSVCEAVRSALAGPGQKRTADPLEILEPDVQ
smiles,measurement,setting,value
O=C(O)CCCC[C@@H]1CCSS1,Potency,[1],inactive
same,outcome,[2],inactive
same,Potency,[3],inactive
same,max response,[4],7.49% (inactive)
Nc1cc(-c2ccncc2)c[nH]c1=O,max response,[5],-1.18% (inactive)
same,max response,[4],14.6% (inactive)
same,Potency,[6],inactive
Nc1ccc(O)c([N+](=O)[O-])c1,max response,[5],-1.19% (inactive) and -1.35% (inactive)
same,max response,[4],-7.22% (inactive)
same,Potency,[6],inactive
Oc1ccccc1O,max response,[5],-28.6% (inactive)
same,outcome,[2],inactive
same,Potency,[3],inactive
same,Potency,[6],inactive
C=CCCCCCCCCC(=O)O,max response,[5],1.06% (inactive)
same,max response,[4],8% (inactive)
same,Potency,[6],inactive
CN1C2CCC1CC(OC(=O)C(O)c1ccccc1)C2 (configuration not stated),Potency,[1],inactive
same,outcome,[2],inactive
same,Potency,[3],inactive
same,max response,[4],30% (inactive)
c1ccc(-c2ccccn2)nc1,Potency,[1],inactive
same,outcome,[2],inactive
same,Potency,[3],inactive
same,max response,[4],29.6% (inactive)
O=C(Nc1cccc(C(=O)Nc2ccc(S(=O)(=O)O)c3cc(S(=O)(=O)O)cc(S(=O)(=O)O)c23)c1)Nc1cccc(C(=O)Nc2ccc(S(=O)(=O)O)c3cc(S(=O)(=O)O)cc(S(=O)(=O)O)c23)c1,Potency,[1],inactive
same,Potency,[3],22.4 µM (active)
same,Potency,[7],inactive
same,max response,[4],-0.217% (inactive)
O=C(OCc1ccccc1)c1ccccc1,max response,[5],-0.23% (inactive)
same,max response,[4],-5.44% (inactive)
same,Potency,[6],inactive
N=C1N=C(N)c2cc3ccccc3cc21,max response,[5],-12.6% (inactive)
same,Potency,[6],50.1 µM (active)
O=c1[nH]c2cc([N+](=O)[O-])c([N+](=O)[O-])cc2[nH]c1=O,Potency,[1],inactive
same,outcome,[2],inactive
same,Potency,[3],inactive
same,max response,[4],23.7% (inactive)
CC1(C)S[C@@H]2[C@H](NC(=O)[C@H](N)c3ccccc3)C(=O)N2[C@H]1C(=O)O,max response,[5],-0.498% (inactive)
same,max response,[4],0.735% (inactive)
same,Potency,[6],inactive
Nc1nc2ccc([N+](=O)[O-])cc2s1,max response,[5],-4.37% (inactive)
same,Potency,[6],inactive
O=c1cc(-c2ccccc2)oc2ccccc12,max response,[5],-6.91% (inactive) and -11.5% (inactive)
same,max response,[4],7.39% (inactive)
same,Potency,[6],inactive
N.N.N.N.N.N.N.N.N.N.N.N.N.N.O.O.[Ru+4].[Ru+5].[Ru+5],Potency,[1],inactive
same,outcome,[2],inactive
same,Potency,[3],inactive
same,Potency,[4],0.935 µM (active)
CN1[C@@H]2CC[C@H]1CC(OC(=O)C(CO)c1ccccc1)C2 (some centres not stated),max response,[5],-6.68% (inactive)
same,Potency,[6],inactive
Nc1nc(Cl)nc2c1ncn2[C@@H]1O[C@H](COP(=O)(O)OP(=O)(O)OP(=O)(O)O)[C@@H](O)[C@H]1O,Potency,[1],inactive
same,outcome,[2],inactive
same,Potency,[3],inactive
same,max response,[4],20.1% (inactive)
C=CC(C)=C[C@@]1(C)SC(=O)C(C)=C1O,Potency,[1],inactive
same,outcome,[2],inactive
same,Potency,[3],inactive
same,max response,[4],15.5% (inactive)
same,remaining parasite growth % (stronger effect = lower value),[8],98%
same,"activity, percent of control",[9],98.3%
same,"remaining proliferation (% of control), lower = more inhibition",[10],92.5%
O=C(O)/C=C\C(=O)O,max response,[5],-4.39% (inactive)
same,Potency,[6],inactive
C#C[C@]1(O)CC[C@H]2[C@@H]3CCc4cc(O)ccc4[C@H]3CC[C@@]21C,max response,[5],6.34% (inactive) and 7.49% (inactive)
same,max response,[4],16.7% (inactive)
same,Potency,[6],inactive
c1cnc2c(c1)ccc1cccnc12,max response,[5],-9.05% (inactive)
same,outcome,[2],inactive
same,Potency,[3],inactive
same,Potency,[7],inactive
same,Potency,[4],1.87 µM (active)
same,Potency,[6],inactive
CCCOC(=O)c1ccc(O)cc1,max response,[5],-5.7% (inactive) and -1.43% (inactive) and -2.37% (inactive)
same,max response,[4],-1.64% (inactive) and -4.63% (inactive)
same,Potency,[6],inactive
C=CC(=O)c1ccc(CCCCCC)cc1,Potency,[1],inactive
same,outcome,[2],inactive
same,Potency,[3],inactive
same,max response,[4],6.31% (inactive)
CC(C)OC(=O)c1cc(C(=O)OC(C)C)cc([N+](=O)[O-])c1,max response,[5],-4.4% (inactive)
same,max response,[4],4.99% (inactive)
same,Potency,[6],inactive
NCC1OC(O[C@H]2[C@H](O)[C@@H](OC3C(O)C(N)CC(N)C3OC3OC(CO)C(O)C(O)C3N)O[C@@H]2CO)C(N)C(O)C1O (some centres not stated),Potency,[1],inactive
same,outcome,[2],inactive
same,Potency,[3],inactive
same,max response,[4],40.6% (inactive)
c1ccc2sc(SSc3nc4ccccc4s3)nc2c1,max response,[5],-3.31% (inactive) and 10.5% (inactive)
same,max response,[4],10.7% (inactive)
same,Potency,[6],inactive
NCCO,max response,[5],3.76% (inactive)
same,max response,[4],6.49% (inactive)
same,Potency,[6],inactive
Nc1ccc(O)c(C(=O)O)c1,max response,[5],-2.51% (inactive) and -1.43% (inactive)
same,max response,[4],11.4% (inactive)
same,Potency,[6],inactive
COc1cc(CNC(=O)CCCC/C=C/C(C)C)ccc1O,max response,[5],-7.9% (inactive) and -5.74% (inactive)
same,max response,[4],10.1% (inactive)
same,Potency,[6],inactive
O=C(O)[C@H](O)[C@@H](O)[C@H](O)[C@H](O)CO,max response,[5],21% (inactive)
same,max response,[4],-9.36% (inactive) and 0.225% (inactive)
same,Potency,[6],inactive
S=c1[nH]c2ccccc2s1,max response,[5],-14.2% (inactive) and -2.08% (inactive)
same,Potency,[6],inactive
O=C(O)c1cc([N+](=O)[O-])ccc1NCCCc1ccccc1,Potency,[1],inactive
same,outcome,[2],inactive
same,Potency,[3],inactive
same,max response,[4],5.5% (inactive)
Cc1ccc(S(=O)(=O)/C=C/C#N)cc1,Potency,[1],inactive
same,outcome,[2],inactive
same,Potency,[3],inactive
same,Potency,[4],3.55 µM (active)
COc1ccc(NC(=O)/C=C/c2ccc(Cl)cc2)cc1,Potency,[1],1.03 µM (active)
same,outcome,[2],inactive
same,Potency,[3],inactive
same,max response,[4],30.8% (inactive)
CN(C)c1ccc(N=NS(=O)(=O)O)cc1,max response,[5],-12.4% (inactive) and -28.6% (inactive)
same,Potency,[4],35.5 µM (active)
same,Potency,[6],inactive
Nc1ncnc2c1c(I)cn2[C@@H]1C[C@H](N)[C@@H](O)[C@H]1O,Potency,[1],20.6 µM (active)
same,outcome,[2],inactive
same,Potency,[3],inactive
same,max response,[4],12.6% (inactive)
CC[C@@H](C)[C@H]1O[C@]2(CC[C@H]1C)C[C@@H]1C[C@@H](CC=C(C)[C@@H](O[C@H]3C[C@H](OC)[C@@H](O[C@H]4C[C@H](OC)[C@@H](O)[C@H](C)O4)[C@H](C)O3)[C@@H](C)C=CC=C3CO[C@@H]4[C@H](O)C(C)=C[C@@H](C(=O)O1)[C@]34O)O2,remaining parasite growth % (stronger effect = lower value),[8],-0.904%
same,"activity, percent of control",[9],-0.0225%
same,"remaining proliferation (% of control), lower = more inhibition",[10],-0.425%

# — PubChem BioAssay (NCATS)
